Source: the supplement of paper PMC10849652
Targets with a hit are over-represented here; the source holds about 7,900 in all. About 0.6% of all pairs of compound and target were hits.

What was measured:
Assay in all cases: log2 fold change, soluble protein after heating vs DMSO (PISA); higher = thermal stabilisation; K562 cells, 10 uM, 30 min; active = over 0.2 and 3.5 SD of the protein, either way, in both replicates (recomputed)
[1] = compound: CC1=C(C=C(C=C1)NC(=O)C2=CC(=CC=C2)C(C)(C)C#N)NC3=CC4=C(C=C3)N=CN(C4=O)C
Summary of the method: (§1)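 K562 cells at 2×10^6 cells/mL were treated for 30 min with 10 μM compound, and aliquots were heated for 3 min over 48°C-58°C before pooling. Extraction used PBS with 0.5% NP-40 at 4°C, and soluble protein was the supernatant after 21,000xg for 90 min, measured by TMTpro 16plex LC-MS/MS with channel sums equalised. Thermal stability values, relative to control samples and from duplicates, are log2 fold changes.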

[2] = compound: CC1=C(C=C(C=C1)NC(=O)C2=CC(=CC=C2)N(C)C)NC(=O)C3=CC=C(C=C3)O
Summary of the method: as §1

[3] = compound: CC1=CC=C(C=C1)SC2=C3C=C(SC3=CN=C2)C(=O)N
Summary of the method: as §1

[4] = compound: CC1=NC(=CC=C1)C2=C(N=C(N2)C(C)(C)C)C3=CC4=NC=CN=C4C=C3
Summary of the method: as §1

[5] = compound: CCCCN(Cc1ccc(C(=O)NO)cc1)C(=O)Nc1ccccc1 [Nexturastat A]
Summary of the method: as §1

[6] = compound: CCCS(=O)(=O)Nc1ccc(F)c(C(=O)c2c[nH]c3ncc(-c4ccc(Cl)cc4)cc23)c1F [vemurafenib]
Summary of the method: as §1

[7] = compound: CCCS(=O)(=O)Nc1ccc(F)c(C(=O)c2c[nH]c3ncc(Cl)cc23)c1F
Summary of the method: as §1

[8] = compound: CCCc1cc(C)[nH]c(=O)c1CNC(=O)c1cc(-c2ccnc(N3CCN(C)CC3)c2)cc2c1cnn2C(C)C
Summary of the method: as §1

[9] = compound: CCN(CC)Cc1ccc2cc(COC(=O)Nc3ccc(C(=O)NO)cc3)ccc2c1 [givinostat]
Summary of the method: as §1

[10] = compound: CCN(CCCOc1ccc2c(Nc3cc(CC(=O)Nc4cccc(F)c4)[nH]n3)ncnc2c1)CCOP(=O)(O)O [barasertib]
Summary of the method: as §1

[11] = compound: CC[C@@H]1C(=O)N(C)c2cnc(Nc3ccc(C(=O)NC4CCN(C)CC4)cc3OC)nc2N1C1CCCC1
Summary of the method: as §1

[12] = compound: CC[C@@H]1C(=O)N(C)c2cnc(Nc3ccc(C(=O)N[C@H]4CC[C@H](N5CCN(CC6CC6)CC5)CC4)cc3OC)nc2N1C(C)C [volasertib]
Summary of the method: as §1

[13] = compound: CC[C@H](C)N1C=C(C2=C(C=C(C=C21)C3=CN=C(C=C3)N4CCNCC4)C(=O)NCC5=C(C=C(NC5=O)C)C)C
Summary of the method: as §1

[14] = compound: CC[C@H](C)[C@@H](C(=O)N[C@@H]([C@@H](C)O)C(=O)N[C@@H](CC(C)C)C(=O)[C@]1(CO1)C)NC(=O)[C@H]([C@@H](C)CC)N(C)C(=O)C [epoxomicin]
Summary of the method: as §1

[15] = compound: CCn1c(C(=O)N(C2CC2)C2CC2)cc2c3c(ncn3C)c(Nc3cc(C)n(C)n3)nc21
Summary of the method: as §1

[16] = compound: CCn1cc(-c2ccnc3[nH]c(-c4cccc(CN(C)C)c4)cc23)c(-c2ccc(NC(=O)N(C)C)cc2)n1
Summary of the method: as §1

[17] = compound: CN(C)CC(=O)Nc1ccc2[nH]c(=O)c3ccccc3c2c1
Summary of the method: as §1

[18] = compound: CN(CCOC1=CC=C(C=C1)C[C@H]2C(=O)NC(=O)S2)C3=CC=CC=N3 (racemic) [rosiglitazone]
Summary of the method: as §1

[19] = compound: CN1C2=C(C3=C1C(=O)N(N=C3)CC4=CC(=CC=C4)N)SC(=C2)S(=O)C
Summary of the method: as §1

[20] = compound: CN1CCC(CNc2ccc3ncc(-c4cccc(OC(F)(F)F)c4)n3n2)CC1
Summary of the method: as §1

Measured: log2 fold change

SLC4A2 (UniProt P04920)
Sequence of UniProt P04920 (P04920 whole entry, looked up): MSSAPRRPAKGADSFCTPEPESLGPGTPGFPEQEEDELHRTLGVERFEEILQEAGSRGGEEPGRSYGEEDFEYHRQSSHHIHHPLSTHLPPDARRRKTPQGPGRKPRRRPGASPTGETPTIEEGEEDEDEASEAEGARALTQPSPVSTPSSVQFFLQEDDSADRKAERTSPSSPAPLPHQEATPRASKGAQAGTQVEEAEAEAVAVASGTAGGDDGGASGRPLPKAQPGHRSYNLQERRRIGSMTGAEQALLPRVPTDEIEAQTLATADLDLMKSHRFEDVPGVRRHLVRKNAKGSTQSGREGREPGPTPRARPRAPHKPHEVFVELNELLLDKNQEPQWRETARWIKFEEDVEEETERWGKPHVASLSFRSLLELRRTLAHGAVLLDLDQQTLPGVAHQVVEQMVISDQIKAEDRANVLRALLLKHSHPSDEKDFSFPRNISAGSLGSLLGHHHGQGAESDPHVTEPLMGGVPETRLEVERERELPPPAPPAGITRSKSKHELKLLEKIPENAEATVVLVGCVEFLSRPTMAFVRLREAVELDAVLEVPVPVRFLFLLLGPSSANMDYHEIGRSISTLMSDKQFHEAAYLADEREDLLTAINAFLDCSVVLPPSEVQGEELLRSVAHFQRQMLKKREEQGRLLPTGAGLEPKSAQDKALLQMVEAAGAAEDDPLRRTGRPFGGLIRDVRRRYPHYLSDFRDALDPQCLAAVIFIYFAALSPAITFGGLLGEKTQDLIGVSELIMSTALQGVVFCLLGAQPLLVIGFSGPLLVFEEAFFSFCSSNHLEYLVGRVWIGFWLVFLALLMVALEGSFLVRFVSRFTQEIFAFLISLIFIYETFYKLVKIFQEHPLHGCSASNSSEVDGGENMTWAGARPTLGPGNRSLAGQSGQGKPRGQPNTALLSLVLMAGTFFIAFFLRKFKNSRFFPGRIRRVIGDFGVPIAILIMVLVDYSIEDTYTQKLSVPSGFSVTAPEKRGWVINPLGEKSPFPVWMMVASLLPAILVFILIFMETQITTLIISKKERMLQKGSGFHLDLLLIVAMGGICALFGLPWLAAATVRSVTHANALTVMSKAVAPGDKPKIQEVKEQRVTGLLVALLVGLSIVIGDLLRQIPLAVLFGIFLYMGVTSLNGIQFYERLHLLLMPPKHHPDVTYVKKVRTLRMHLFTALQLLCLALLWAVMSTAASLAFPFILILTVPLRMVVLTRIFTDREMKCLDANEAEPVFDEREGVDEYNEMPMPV
inactive: [1] 0.04 | [2] 0.008 | [3] 0.039 | [4] -0.017 | [5] 0.046 | [6] 0.002 | [7] 0.035 | [8] -0.043 | [9] 0.037 | [10] 0.045 | [11] 0.039 | [12] -0.071 | [13] -0.044 | [14] 0.029 | [15] -0.021 | [16] -0.028 | [17] 0.022 | [18] 0.066 | [19] 0.035 | [20] -0.018

SORT1 (UniProt Q99523)
active: [11] -0.984 | [12] -1.34 | [20] -0.582
inactive: [1] -0.042 | [2] 0.013 | [3] -0.006 | [4] -0.012 | [5] -0.038 | [6] -0.003 | [7] -0.008 | [8] -0.072 | [9] -0.003 | [10] 0.015 | [13] -0.013 | [14] 0.032 | [15] -0.028 | [16] 0.007 | [17] 0.003 | [18] 0.008 | [19] -0.028

TLK2 isoform 2 (UniProt Q86UE8)
inactive: [1] -0.003 | [2] -0.015 | [3] -0.013 | [4] 0.02 | [5] -0.072 | [6] -0.029 | [7] 0.03 | [8] -0.036 | [9] 0.099 | [10] -0.006 | [11] -0.015 | [12] -0.112 | [13] 0.029 | [14] -0.01 | [15] 0.057 | [16] -0.024 | [17] -0.012 | [18] 0.014 | [19] -0.039 | [20] -0.054

SPTBN1 (UniProt Q01082)
inactive: [1] 0.018 | [2] 0.02 | [3] 0.004 | [4] -0.036 | [5] 0.088 | [6] 0.058 | [7] 0.006 | [8] 0.051 | [9] 0.049 | [10] 0.019 | [11] 0.009 | [12] -0.163 | [13] 0.079 | [14] -0.024 | [15] -0.048 | [16] 0.013 | [17] 0.018 | [18] 0.001 | [19] 0.081 | [20] 0.048

STAM2 (UniProt O75886)
inactive: [1] -0.08 | [2] -0.032 | [3] 0.034 | [4] 0.069 | [5] -0.012 | [6] 0.009 | [7] 0.074 | [8] -0.038 | [9] 0.021 | [10] 0.028 | [11] -0.039 | [13] 0.063 | [14] 0.039 | [15] -0.007 | [16] -0.056 | [17] 0 | [18] 0.022 | [19] -0.033 | [20] -0.128
active: [12] -0.297

TANK (UniProt Q92844)
Sequence of UniProt Q92844 (Q92844 whole entry, looked up): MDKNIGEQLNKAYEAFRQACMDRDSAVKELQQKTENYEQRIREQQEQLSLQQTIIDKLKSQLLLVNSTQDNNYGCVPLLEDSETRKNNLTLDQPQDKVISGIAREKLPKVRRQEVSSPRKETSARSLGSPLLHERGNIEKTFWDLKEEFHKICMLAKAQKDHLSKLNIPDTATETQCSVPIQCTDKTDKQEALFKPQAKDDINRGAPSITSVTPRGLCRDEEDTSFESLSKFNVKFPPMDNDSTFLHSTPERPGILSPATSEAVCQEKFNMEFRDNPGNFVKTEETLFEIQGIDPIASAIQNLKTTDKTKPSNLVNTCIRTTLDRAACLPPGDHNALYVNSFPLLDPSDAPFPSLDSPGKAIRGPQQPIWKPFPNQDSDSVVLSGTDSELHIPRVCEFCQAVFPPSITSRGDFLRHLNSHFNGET
inactive: [1] -0.076 | [2] 0.059 | [3] 0.007 | [4] 0.028 | [5] -0.047 | [6] -0.031 | [7] -0.018 | [8] 0.065 | [9] 0.013 | [10] 0.089 | [11] 0.057 | [12] -0.105 | [13] -0.064 | [14] -0.021 | [15] -0.074 | [16] 0.074 | [17] -0.012 | [18] -0.012 | [19] -0.117 | [20] -0.072

SUGP1 (UniProt Q8IWZ8)
Sequence of UniProt Q8IWZ8 (Q8IWZ8 whole entry, looked up): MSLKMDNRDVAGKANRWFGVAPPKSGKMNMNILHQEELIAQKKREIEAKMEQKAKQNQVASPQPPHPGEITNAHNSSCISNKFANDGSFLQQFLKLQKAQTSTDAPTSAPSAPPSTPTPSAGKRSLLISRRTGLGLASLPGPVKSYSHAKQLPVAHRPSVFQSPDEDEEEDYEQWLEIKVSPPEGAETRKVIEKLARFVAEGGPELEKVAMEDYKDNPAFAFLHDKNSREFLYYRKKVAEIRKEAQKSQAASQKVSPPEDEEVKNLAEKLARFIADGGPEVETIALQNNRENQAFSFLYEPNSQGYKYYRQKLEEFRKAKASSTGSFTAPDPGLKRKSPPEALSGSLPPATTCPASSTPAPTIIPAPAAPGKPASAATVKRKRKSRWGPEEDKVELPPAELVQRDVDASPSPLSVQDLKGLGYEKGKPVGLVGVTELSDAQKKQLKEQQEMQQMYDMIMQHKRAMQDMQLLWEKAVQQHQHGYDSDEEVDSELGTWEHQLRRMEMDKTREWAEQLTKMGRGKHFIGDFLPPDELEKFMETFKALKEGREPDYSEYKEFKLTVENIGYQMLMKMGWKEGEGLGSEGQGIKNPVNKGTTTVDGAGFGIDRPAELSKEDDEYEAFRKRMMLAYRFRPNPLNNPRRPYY
active: [12] -0.341
inactive: [1] -0.006 | [2] -0.021 | [3] 0.033 | [4] 0.065 | [5] 0.056 | [6] 0.121 | [7] 0.096 | [8] -0.001 | [9] 0.095 | [10] 0.068 | [11] -0.155 | [13] 0.056 | [14] 0.062 | [15] -0.102 | [16] -0.007 | [17] 0.021 | [18] 0.042 | [19] -0.028 | [20] -0.081

SLC25A36 (UniProt Q96CQ1)
Sequence of UniProt Q96CQ1 (Q96CQ1 whole entry, looked up): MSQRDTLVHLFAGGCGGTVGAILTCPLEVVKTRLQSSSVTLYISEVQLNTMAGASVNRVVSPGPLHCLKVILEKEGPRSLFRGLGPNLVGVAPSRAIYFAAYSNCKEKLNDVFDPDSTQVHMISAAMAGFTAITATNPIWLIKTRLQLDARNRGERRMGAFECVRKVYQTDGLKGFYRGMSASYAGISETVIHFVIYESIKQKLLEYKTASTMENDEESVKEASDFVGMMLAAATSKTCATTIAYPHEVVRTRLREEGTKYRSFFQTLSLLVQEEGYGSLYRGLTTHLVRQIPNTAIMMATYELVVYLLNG
inactive: [1] 0.044 | [2] 0.008 | [3] -0.172 | [4] -0.048 | [5] 0.016 | [7] 0.016 | [8] -0.067 | [9] 0.115 | [10] -0.011 | [11] -0.133 | [12] 0.059 | [13] 0.045 | [14] 0.026 | [15] -0.002 | [16] -0.135 | [17] -0.217 | [18] -0.073 | [19] 0.02 | [20] 0.046
active: [6] -0.297

SNRNP27 (UniProt Q8WVK2)
Sequence of UniProt Q8WVK2 (Q8WVK2 whole entry, looked up): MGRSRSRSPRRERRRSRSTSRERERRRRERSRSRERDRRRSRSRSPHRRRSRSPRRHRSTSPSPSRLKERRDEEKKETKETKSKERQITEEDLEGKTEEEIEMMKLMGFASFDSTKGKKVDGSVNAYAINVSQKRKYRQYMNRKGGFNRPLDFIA
inactive: [1] -0.015 | [2] -0.006 | [3] -0.008 | [4] 0.007 | [5] -0.02 | [6] -0.031 | [7] -0.021 | [8] -0.361 | [9] -0.032 | [10] -0.039 | [11] 0.029 | [12] 0.014 | [13] -0.08 | [14] 0.01 | [15] 0.051 | [16] 0.038 | [17] 0.005 | [18] -0.027 | [19] 0.051 | [20] -0.032

SNX5 (UniProt Q9Y5X3)
Sequence of UniProt Q9Y5X3 (Q9Y5X3 whole entry, looked up): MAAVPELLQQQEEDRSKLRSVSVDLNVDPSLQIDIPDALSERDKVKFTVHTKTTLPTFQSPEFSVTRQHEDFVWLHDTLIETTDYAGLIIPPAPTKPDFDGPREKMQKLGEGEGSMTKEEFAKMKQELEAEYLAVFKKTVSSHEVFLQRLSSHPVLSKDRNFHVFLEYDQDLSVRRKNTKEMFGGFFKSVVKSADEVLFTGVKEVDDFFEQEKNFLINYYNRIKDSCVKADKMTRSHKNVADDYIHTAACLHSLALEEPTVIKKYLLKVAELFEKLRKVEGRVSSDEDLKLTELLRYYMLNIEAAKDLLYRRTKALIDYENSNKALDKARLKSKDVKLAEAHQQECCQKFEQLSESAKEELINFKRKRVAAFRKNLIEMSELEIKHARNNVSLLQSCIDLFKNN
active: [20] -0.289
inactive: [1] 0.001 | [2] 0.015 | [3] 0.009 | [4] 0.039 | [5] -0.074 | [6] 0.009 | [7] 0.035 | [8] -0.031 | [9] 0.013 | [10] 0.04 | [11] -0.136 | [12] -0.129 | [13] 0.076 | [14] 0.05 | [15] -0.026 | [16] -0.099 | [17] 0.027 | [18] 0.069 | [19] -0.001

TARS2 (UniProt Q9BW92)
active: [9] -0.245
inactive: [1] -0.027 | [2] 0.022 | [3] 0.021 | [4] 0.078 | [5] -0.201 | [6] 0.008 | [7] 0.027 | [8] -0.013 | [10] 0.028 | [11] -0.017 | [12] -0.128 | [13] 0.012 | [14] 0.02 | [15] 0.009 | [16] -0.002 | [17] -0.019 | [18] 0.018 | [19] -0.055 | [20] -0.069

TBC1D9B (UniProt Q66K14)
inactive: [1] -0.028 | [2] 0.116 | [3] 0.05 | [4] -0.032 | [6] 0.095 | [7] 0.048 | [8] -0.189 | [9] 0.002 | [10] 0.04 | [13] 0.053 | [14] -0.073 | [15] -0.089 | [16] -0.141 | [17] 0.021 | [18] -0.102 | [19] 0.018
active: [5] 0.361 | [11] -0.58 | [12] -0.348 | [20] -0.328

TIPRL (UniProt O75663)
Sequence of UniProt O75663 (O75663 whole entry, looked up): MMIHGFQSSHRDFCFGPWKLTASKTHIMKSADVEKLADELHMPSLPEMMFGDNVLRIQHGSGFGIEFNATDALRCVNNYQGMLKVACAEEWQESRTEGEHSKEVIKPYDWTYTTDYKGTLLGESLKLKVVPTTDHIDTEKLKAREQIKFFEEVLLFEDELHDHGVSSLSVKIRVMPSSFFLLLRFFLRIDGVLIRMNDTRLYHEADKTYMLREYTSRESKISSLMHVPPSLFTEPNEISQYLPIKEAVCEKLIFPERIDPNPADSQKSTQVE
inactive: [1] 0.011 | [2] -0.017 | [3] 0.007 | [4] 0.013 | [5] -0.05 | [6] 0.022 | [7] 0.046 | [8] 0.02 | [9] 0.032 | [10] -0.007 | [11] -0.061 | [13] 0.072 | [14] 0.025 | [15] -0.012 | [16] -0.057 | [17] 0.032 | [18] 0.085 | [19] 0.021 | [20] -0.214
active: [12] -0.23

SLC30A10 (UniProt Q6XR72)
Sequence of UniProt Q6XR72 (Q6XR72 whole entry, looked up): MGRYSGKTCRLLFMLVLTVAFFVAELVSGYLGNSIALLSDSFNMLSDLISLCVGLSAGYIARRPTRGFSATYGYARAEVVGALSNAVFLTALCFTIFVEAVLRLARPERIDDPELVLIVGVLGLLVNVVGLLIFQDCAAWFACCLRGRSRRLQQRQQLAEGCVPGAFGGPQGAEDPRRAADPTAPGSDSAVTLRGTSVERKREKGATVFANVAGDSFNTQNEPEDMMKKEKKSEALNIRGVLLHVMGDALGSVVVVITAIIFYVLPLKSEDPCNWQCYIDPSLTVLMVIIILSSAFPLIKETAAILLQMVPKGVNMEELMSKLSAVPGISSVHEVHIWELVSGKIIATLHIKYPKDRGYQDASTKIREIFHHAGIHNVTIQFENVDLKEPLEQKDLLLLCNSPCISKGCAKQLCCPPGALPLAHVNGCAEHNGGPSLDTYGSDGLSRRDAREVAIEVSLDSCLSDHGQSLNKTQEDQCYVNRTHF
inactive: [1] 0.028 | [2] -0.102 | [3] 0.131 | [4] 0.001 | [6] -0.031 | [7] -0.073 | [8] -0.086 | [9] -0.002 | [10] -0.025 | [11] 0 | [12] -0.052 | [13] -0.052 | [14] 0.045 | [15] 0.023 | [16] -0.244 | [17] -0.028 | [18] 0.039 | [19] -0.087 | [20] 0.044
active: [5] -0.545

SNX9 (UniProt Q9Y5X1)
Sequence of UniProt Q9Y5X1 (Q9Y5X1 whole entry, looked up): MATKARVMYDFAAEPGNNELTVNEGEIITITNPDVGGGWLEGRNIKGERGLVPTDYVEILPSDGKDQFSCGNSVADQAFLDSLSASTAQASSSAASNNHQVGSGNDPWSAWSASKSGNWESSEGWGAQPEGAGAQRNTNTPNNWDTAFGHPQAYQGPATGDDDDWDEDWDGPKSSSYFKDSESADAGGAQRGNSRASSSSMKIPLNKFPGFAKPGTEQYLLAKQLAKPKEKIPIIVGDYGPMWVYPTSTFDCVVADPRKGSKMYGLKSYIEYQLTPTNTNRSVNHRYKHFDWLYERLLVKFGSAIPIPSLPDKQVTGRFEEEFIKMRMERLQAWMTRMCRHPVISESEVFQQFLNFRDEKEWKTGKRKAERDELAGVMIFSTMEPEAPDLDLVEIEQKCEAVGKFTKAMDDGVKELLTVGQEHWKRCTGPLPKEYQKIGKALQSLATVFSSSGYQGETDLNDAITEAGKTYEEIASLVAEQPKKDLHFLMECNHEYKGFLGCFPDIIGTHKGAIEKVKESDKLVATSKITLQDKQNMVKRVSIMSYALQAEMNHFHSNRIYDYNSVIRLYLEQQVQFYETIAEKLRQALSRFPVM
inactive: [1] 0.018 | [2] -0.031 | [3] -0.002 | [4] 0.03 | [5] 0.048 | [6] 0.006 | [7] 0.041 | [8] -0.027 | [9] -0.099 | [10] 0.007 | [11] -0.125 | [13] 0.04 | [14] -0.02 | [15] -0.018 | [16] -0.021 | [17] -0.006 | [18] 0.025 | [19] 0.009 | [20] -0.137
active: [12] -0.309

TBC1D10B (UniProt Q4KMP7)
inactive: [1] -0.019 | [2] 0.015 | [3] 0.025 | [4] 0 | [5] -0.051 | [6] 0.004 | [7] 0.048 | [8] 0.014 | [9] 0.018 | [10] 0.01 | [11] -0.108 | [12] -0.114 | [13] 0.025 | [14] 0.019 | [15] 0.022 | [16] 0.004 | [17] -0.005 | [18] 0.015 | [19] -0.053 | [20] -0.185
